# Screening results (PubChem)
# The entries come from a sample that favours hits as a whole.
# IDE exosite inh: exo-site inhibitors of human insulin-degrading enzyme | P14735 | purified IDE, FL-6b probe fluorescence polarization; active compounds read low | z-score at 20 µM | 17,000 compounds, 6.3% hits | AID 1259349;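 active means z-score of -3 or lower, meaning strong loss of probe binding signal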;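 further: His-tagged human IDE residues 42-1019 made in E. coli with 30 nM FL-6b probe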
# Target sequence (P14735 42-1019 limits assumed): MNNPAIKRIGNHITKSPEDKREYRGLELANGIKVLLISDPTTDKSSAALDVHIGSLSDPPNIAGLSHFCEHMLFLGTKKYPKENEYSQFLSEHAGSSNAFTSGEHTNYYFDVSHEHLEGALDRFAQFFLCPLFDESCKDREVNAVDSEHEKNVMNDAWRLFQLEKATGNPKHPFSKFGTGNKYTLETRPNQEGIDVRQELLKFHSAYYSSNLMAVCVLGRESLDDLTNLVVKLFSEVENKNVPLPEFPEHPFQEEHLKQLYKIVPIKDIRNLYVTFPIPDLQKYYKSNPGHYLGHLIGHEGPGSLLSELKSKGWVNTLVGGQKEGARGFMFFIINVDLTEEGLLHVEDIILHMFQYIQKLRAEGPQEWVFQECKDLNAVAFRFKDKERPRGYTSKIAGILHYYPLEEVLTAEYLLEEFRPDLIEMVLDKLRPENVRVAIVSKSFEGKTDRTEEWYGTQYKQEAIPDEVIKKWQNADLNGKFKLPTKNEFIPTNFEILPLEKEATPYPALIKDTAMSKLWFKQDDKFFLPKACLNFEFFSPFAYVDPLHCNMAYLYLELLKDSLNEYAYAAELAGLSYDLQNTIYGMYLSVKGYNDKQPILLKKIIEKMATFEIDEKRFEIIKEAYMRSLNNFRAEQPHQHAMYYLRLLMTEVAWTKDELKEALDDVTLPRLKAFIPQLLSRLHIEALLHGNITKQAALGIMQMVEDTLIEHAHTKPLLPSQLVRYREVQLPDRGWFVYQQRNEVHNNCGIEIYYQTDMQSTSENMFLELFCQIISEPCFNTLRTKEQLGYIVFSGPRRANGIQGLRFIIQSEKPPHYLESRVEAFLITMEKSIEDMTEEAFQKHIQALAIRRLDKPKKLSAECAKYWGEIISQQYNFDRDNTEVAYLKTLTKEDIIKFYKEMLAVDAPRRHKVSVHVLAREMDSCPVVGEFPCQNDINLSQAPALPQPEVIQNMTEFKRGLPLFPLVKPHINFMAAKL
# A number is an active result; . = inactive.
SMILES,IDE exosite inh
C/C=C/c1ccc([C@H]2[C@@H](CNC(=O)c3ccncc3)N(C(C)=O)[C@H]2CO)cc1,.
COc1cccc(NC(=O)Nc2ccc3c(c2)C(=O)N(C)C[C@H](OC)[C@H](C)CN[C@@H](C)CO3)c1,.
CCCC#Cc1ccc([C@@H]2[C@H](CO)N3C(=O)CN(C(=O)c4ccccn4)C[C@@H]23)cc1,-3.2
CC(C)CC#Cc1ccc([C@@H]2[C@@H](CO)N3C(=O)CN(C(=O)CN4CCOCC4)C[C@@H]23)cc1,.
COc1cccc(-c2ccc([C@H]3[C@@H](C#N)N(C(=O)c4ccccn4)[C@H]3CO)cc2)c1,-3.77
CN1CCCCN2[C@H](C1)[C@@H](c1ccc(-c3ccc(F)cc3)cc1)[C@@H]2CO,.
COc1ccc2c3c([nH]c2c1)[C@H](CO)N(Cc1ccncc1)CC31CN(Cc2ccc(-c3ccccn3)cc2)C1,.
Cc1ccccc1S(=O)(=O)N1CCCCN2[C@@H](CO)[C@@H](c3ccc(-c4cncnc4)cc3)[C@@H]2C1,-4.33
Cc1ccccc1-c1ccc([C@H]2[C@@H](CO)N3C(=O)CN(C(=O)c4ccccn4)C[C@@H]23)cc1,-11.5
Cn1cnc(S(=O)(=O)N2CCCCN3[C@@H](CO)[C@H](c4ccc(-c5ccccc5)cc4)[C@@H]3C2)c1,.
CC(C)C#Cc1ccc([C@@H]2[C@@H](CO)N3C(=O)CN(C(=O)c4ccccn4)C[C@H]23)cc1,.
CCCC(=O)Nc1ccc2c(c1)C(=O)N(C)[C@H]1CC[C@H](CC(=O)N3CCCCC3)O[C@H]1CO2,.
O=C(C[C@@H]1CC[C@@H]2[C@H](COC[C@H](O)CN2CCC(F)(F)F)O1)NCC1CC1,.
O=C1C[C@@H](c2ccccc2)C(=O)N[C@H](c2ccccc2)C/C=C\C[C@@H](c2ccccc2)N1,.
OC[C@H]1[C@H](c2ccc(-c3ccccc3F)cc2)[C@H]2CN(Cc3ccncc3)CCCCN21,-3.3
COc1cccc(C#Cc2ccc([C@H]3[C@H](CO)N4C(=O)CN(C(=O)C5CC5)C[C@@H]34)cc2)c1,-4.6
Cn1cnc(S(=O)(=O)N2CCCCN3[C@H](CO)[C@H](c4ccc(-c5ccccc5F)cc4)[C@H]3C2)c1,-4.6
C/C=C/c1ccc([C@H]2[C@@H](CO)N3C(=O)CN(Cc4ccc(C)cc4)C[C@H]23)cc1,.
Cc1cccc(-c2ccc([C@@H]3[C@@H](CO)N4CCCCN(C(=O)c5cccnc5)C[C@H]34)cc2)c1,-4.3
O=C(C[C@@H]1C[C@H]2c3cc(NS(=O)(=O)c4ccc(F)cc4)ccc3O[C@H]2[C@H](CO)O1)N1CCc2ccccc2C1,.
O=S(=O)(Cc1ccccc1)N1CCCCN2[C@H](C1)[C@@H](c1ccc(C#Cc3ccccc3)cc1)[C@@H]2CO,.
O=C(c1ccccn1)N1CC(=O)N2[C@H](CO)[C@@H](c3ccc(C#CCc4ccccc4)cc3)[C@H]2C1,.
O=C1[C@@H](Cc2ccc(F)cc2)CCn2cc(nn2)COC[C@H]2CCCN12,.
C[C@@H]1CCCCO[C@H](CN(C)Cc2ccc(C(=O)O)cc2)[C@H](C)CN([C@@H](C)CO)C(=O)c2cc(N(C)C)ccc2O1,.
Cn1cnc(S(=O)(=O)N2CCCCN3[C@H](C2)[C@@H](c2ccc(-c4ccc(F)cc4)cc2)[C@@H]3CO)c1,.
SMILES,IDE exosite inh
Cc1cccc(S(=O)(=O)N2CCCCN3[C@H](C2)[C@H](c2ccc(-c4cccnc4)cc2)[C@@H]3CO)c1,.
COc1ccc(-c2ccc3c(c2)[C@H]2[C@H](CCN2C(=O)c2cccc(F)c2)[C@@H](CO)N3)cc1,.
C/C=C/c1ccc([C@@H]2[C@@H](CO)N(C(=O)C3CC3)[C@H]2CN(C)C(=O)C2CC2)cc1,.
COc1ccc2c3c(n(C)c2c1)[C@H](CO)N(C)CC31CCN(S(=O)(=O)c2cccc(F)c2)CC1,.
CCNC[C@@H]1[C@H](c2ccc(-c3ccc(F)cc3)cc2)[C@H](CO)N1S(C)(=O)=O,.
N#C[C@@H]1[C@@H](c2ccc(-c3ccccc3)cc2)[C@@H](CO)N1C(=O)Cc1ccncc1,-3.97
Cc1ccc(-c2ccc([C@@H]3[C@H](CO)N4C(=O)CN(C(=O)c5ccncc5)C[C@@H]34)cc2)cc1,.
COc1ccccc1-c1cnc2c(c1)C(=O)N([C@H](C)CO)C[C@H](C)[C@H](CN(C)C(=O)CC1CC1)O2,.
CCNC(=O)C[C@H]1CC[C@H]2[C@@H](COC[C@@H](O)CN2C(=O)C2CCCC2)O1,.
O=C(C[C@@H]1CC[C@H]2[C@@H](COC[C@H](O)CN2S(=O)(=O)c2cccc(F)c2)O1)NCc1ccncn1,.
Cc1ccc(S(=O)(=O)N2C[C@H](O)COC[C@@H]3O[C@H](CC(=O)NCc4ccc5c(c4)OCO5)CC[C@H]32)cc1,.
O=C1CN(Cc2ccc(F)cc2)C[C@H]2[C@@H](c3ccc(-c4cccnc4)cc3)[C@H](CO)N12,.
CC(C)C#Cc1ccc([C@H]2[C@H]3CN(C(=O)NC(C)C)CCCCN3[C@H]2CO)cc1,.
O=C(C[C@H]1CC[C@@H](NC(=O)C2CC2)[C@H](CO)O1)Nc1ccccc1,.
Cc1cccc(-c2ccc([C@H]3[C@H]4CN(C(=O)c5cccnc5)CCCCN4[C@H]3CO)cc2)c1,.
OC[C@@H]1[C@@H](c2ccc(C#Cc3ccccc3)cc2)[C@H]2CN(CC3CCOCC3)CCCCN12,.
O=C(Cc1ccccn1)N1CC(=O)N2[C@@H](CO)[C@@H](c3ccc(C#CC4CCCCC4)cc3)[C@@H]2C1,.
CC(C)NC(=O)N1CCCCN2[C@H](C1)[C@@H](c1ccc(C#C[C@H](C)O)cc1)[C@@H]2CO,.
Cn1cnc(S(=O)(=O)N2CCCCN3[C@H](CO)[C@H](c4ccc(-c5ccccc5F)cc4)[C@@H]3C2)c1,.
O=C(CN1CCOCC1)N1CCCCN2[C@H](CO)[C@H](c3ccc(C#Cc4ccccc4)cc3)[C@@H]2C1,-12.9
CCC(=O)N1CC(=O)N2[C@@H](CO)[C@H](c3ccc(-c4ccncc4)cc3)[C@@H]2C1,.
O=C(C1CCCC1)N1CC(=O)N2[C@H](CO)[C@@H](c3ccc(Br)cc3)[C@@H]2C1,.
Cc1ccccc1-c1ccc([C@H]2[C@H]3CN(C(=O)c4ccncc4)CC(=O)N3[C@H]2CO)cc1,.
COc1cccc(-c2ccc([C@H]3[C@@H](CO)N4C(=O)CN(C(=O)C5CCOCC5)C[C@H]34)cc2)c1,-8.69
O=C(NC1CCCC1)N1CCCCN2[C@H](CO)[C@@H](c3ccc(-c4ccncc4)cc3)[C@H]2C1,.
SMILES,IDE exosite inh
COc1ccc(-c2ccc(C3[C@@H]4CN(S(=O)(=O)c5ccccc5C)C[C@H]3N4)cc2)cc1 (stereo partly drawn),.
O=C(N[C@H]1CC[C@H](CCn2cc(-c3ccccc3F)nn2)O[C@H]1CO)c1ccc2c(c1)OCO2,.
N#Cc1ccc(-c2ccc(C3[C@@H]4CN(C(=O)C5CCOCC5)C[C@H]3N4)cc2)cc1 (stereo partly drawn),.
CN1CCCCN2[C@@H](CO)[C@H](c3ccc(-c4cccnc4)cc3)[C@@H]2C1,.
COc1ccc2c3c(n(C)c2c1)[C@@H](CO)N(Cc1cc(F)ccc1F)CC31CN(C(=O)C2CC2)C1,.
COc1ccccc1NC(=O)N1CCCCN2[C@H](CO)[C@@H](c3ccc(C#Cc4ccccc4)cc3)[C@H]2C1,.
CO[C@@H]1CN(C)C(=O)c2cc(NS(=O)(=O)Cc3ccccc3)ccc2OC[C@@H](C)N(Cc2nccs2)C[C@H]1C,.
CC(=O)N1[C@H](CO)[C@H](c2ccccc2)[C@H]1CN(CC(C)C)C(=O)c1ccccn1,.
